TDP1 cell noCPT: qHTS for Inhibitors of human tyrosyl-DNA phosphodiesterase 1 (TDP1): qHTS in cells in absence of CPT; DT40 Tdp1-/- hTDP1 cells, no CPT, ATP luminescence, 48 h; Potency, µM (doses to about 46.2 µM), inactives show at the highest dose activity change, negative = growth inhibition, hits mostly inhibitors; 15% of 420,000 active; AID 686978, 2013; further: potency means the concentration at half of the fitted maximal effect; nearly all actives have a fitted effect of over 55% in size
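A cellular qHTS used chicken DT40 cells lacking endogenous Tdp1 but carrying stably transfected human TDP1. Compounds were applied without camptothecin, and cell growth kinetics were judged by ATP-dependent luminescence after ≥48 hr.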
HT1080 IDH1KD tx: qHTS for induction of synthetic lethality in tumor cells producing 2HG: qHTS for the HT-1080-IDH1KD cell line; HT-1080 IDH1 knockdown viability, ATP luminescence, 48 h; Potency, µM (top dose mostly 46.1 µM), for the others: top-dose activity, negative = toxicity, actives largely listed as cytotoxic; 2% of 360,000 active; AID 686971, 2013;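 further: potency means the concentration at half of the fitted maximal effect; 0% = DMSO wells and -100% = cell-free medium wells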
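After a 2 h attachment period, IDH1KD HT-1080 cells took pin-transferred compound for 48 h at 37 °C; ATP-based luminescence after 10 min room-temperature reagent incubation reported viability.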
uPA surface inh: qHTS for Inhibitors of Cell Surface uPA Generation; Potency, µM (series often up to 38.3 µM), for the others: top-dose activity change, negative = inhibition, usual class: inhibitors; cell surface uPA generation assay, qHTS; 0.31% of 330,000 active; active means well fitted inhibition curve with a large enough effect; inconclusive means small, poorly fitted or top-dose-only effect; inactive means no such curve, though single readings can be large or run the other way; tested in mouse RAW 264.7 cells; further: potency means the concentration at half of the fitted maximal effect; nearly all actives have a fitted effect of over 55% in size
IL1B secr inh: qHTS for Inhibitors of Inflammasome Signaling: IL-1-beta AlphaLISA Primary Screen; THP-1 LPS/ATP IL-1B secretion, AlphaLISA, 16 h; hits give low values; activity change, % at 57.5 µM; 4.7% of 360,000 active; in the data active means activity change below about -50%; inconclusive means mostly about -30% to -49%
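THP-1 cells pretreated 1 hr with compounds (up to 57.5 uM final), then stimulated with LPS (250 ng/mL final) plus ATP (1.25 mM final); secreted IL-1B measured by AlphaLISA after 16 hr, decreased signal indicating inhibition.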
HT1080-NT tox: qHTS for induction of synthetic lethality in tumor cells producing 2HG: qHTS for the HT-1080-NT fibrosarcoma cell line; 1.6% of 360,000 active; Potency, µM (series often up to 46.1 µM), for the others: at the highest dose activity, negative = less viability, hits mostly cytotoxic; HT-1080-NT fibrosarcoma viability, CellTiter-Glo ATP luminescence, 48 h;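 further: NT is the 2HG producing partner of a matched IDH1 knockdown line; potency means the concentration at half of the fitted maximal effect; 0% = DMSO-treated cells and -100% = media-only wells without cells; nearly all actives have a fitted effect of over 55% in size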
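Read-out is CellTiter-Glo luminescence after 10 minutes at room temperature, following 48 hours' compound treatment of HT-1080-NT cells (750 cells/well, RPMI, 5% FBS, 37 degrees C).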
DT40 TDP1 CPT: qHTS for Inhibitors of human tyrosyl-DNA phosphodiesterase 1 (TDP1): qHTS in cells in presence of CPT; chicken DT40 Tdp1-/-;hTDP1 cells + 20 nM CPT, ATP luminescence, 48 h; AID 686979, 2013; Potency, µM (highest dose often 46.2 µM), without a hit: top-dose activity change, negative = growth inhibition, hits mostly inhibitors; 12% of 420,000 active; further: potency means the concentration at half of the fitted maximal effect; nearly all actives have a fitted effect of over 55% in size
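Cell growth measured by CellTiter-Glo luminescence after a minimum 48 h, 37 C compound exposure with 20 nM CPT in Tdp1-knockout DT40 cells stably expressing hTDP1, seeded 400/well; qHTS titration format.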
An asterisk follows results filed as active; u = inconclusive; x = not tested or not shown; [ ] = remark or other dose. This is a sample that favours compounds with a hit; in the whole collection about 19% have one here. Unless noted, the call rests on the fitted dose curve; in most records, active means well fitted curve in the direction sought with a large enough effect; inconclusive means small, poorly fitted or top-dose-only effect, or another doubt; inactive means no such curve, though single readings can be large; an effect the other way counts as inactive or inconclusive. Unless noted, on the % scale 0 is the no-effect control and ±100 the full control effect.

SMILES	TDP1 cell noCPT	HT1080 IDH1KD tx	uPA surface inh	IL1B secr inh	HT1080-NT tox	DT40 TDP1 CPT
COc1ccc(C(=O)CSc2cc(C)nc3nc(C)nn23)cc1OC	-30%	11µM*	u	-97*	16µM*	-22%
CN(C)c1ccc(/C=C2\CCCCC2=O)cc1	u	16%	10%	-20	10%	20µM*
Cc1ccc(NC(=O)c2oc3ccc(S(=O)(=O)N4CCC5(CC4)OCCO5)cc3c2C)cc1Cl	-16%	x	x	x	x	u
Cc1cccc(-c2noc(CN(C(=O)/C=C/c3ccccc3Cl)C(C)C)n2)c1	u	u	2%	-10	-3%	18µM*
Cc1cc(C(=O)CN2C(=O)C(=O)N(Cc3ccccc3)C2=O)c(C)n1-c1ccccc1F	u	-27%	2%	-11	0%	-6%
C/C(=N\O)c1ccc(Cl)c(Cl)c1	9%	13%	3%	21	2%	5%
CCOc1cccc(C2c3c(oc4ccc(F)cc4c3=O)C(=O)N2c2cc(C)ccn2)c1 (configuration not stated)	23µM*	x	x	x	x	16µM*
CC(=O)Oc1c(Cl)c(N2CCOCC2)c(OC(C)=O)c2ccccc12	16µM*	0%	-4%	63	-4%	21µM*
Cc1cc(NC(=O)c2cc(-c3ccc(F)cc3)on2)nn1Cc1ccc(Cl)cc1	-20%	x	x	x	x	u
CCn1cc(/C=C(\NC(=O)c2ccc(OC)c(OC)c2)C(=O)NCCCn2ccnc2)c2ccccc21	-22%	x	x	x	x	-9%
Cc1cccc2cc(CN(CC3CCCO3)C(=O)c3ccco3)c(=O)[nH]c12 (configuration not stated)	-3%	9%	1%	3	12%	1%
COC(=O)C(CCSC)NC(=O)c1cc2c(n(-c3ccc(C)cc3)c1=O)CC(C)(C)CC2=O (configuration not stated)	-9%	x	x	x	x	1%
CC(C)Oc1ccc(CNC(=O)C2COc3ccccc3C2)cc1 (configuration not stated)	u	x	x	x	x	-28%
CCC(C(=O)N1CCN(c2cc(Cl)ccc2C)CC1)n1nc(C)c2sc3ccccc3c2c1=O (configuration not stated)	-17%	x	x	x	x	-3%
COc1ccc(/C=N/Nc2nc(-c3ccc(C)cc3)c(NC(C)=O)s2)cc1OC	-5%	3%	-7%	12	15%	12%
Oc1ccccc1CNc1ccc(OC(F)(F)F)cc1	u	u	-4%	-89*	18µM*	-25%
COc1ccccc1NC(=O)c1cc[n+](C)cc1	-2%	5%	6%	19	3%	0%
COc1ccc(C(NC(=O)C2CCN(CCOc3ccccc3)CC2)c2ccccn2)cc1 (configuration not stated)	-7%	2%	x	-13	-4%	14%
O=C(c1ccc(S(=O)(=O)N2CCc3ccccc3C2)cc1)N1CCCCC1	26µM*	-4%	8%	22	-4%	u
CC1CN(C(=O)c2cc(S(=O)(=O)N3CCCC3)c(Cl)cc2Cl)CC(C)O1 (configuration not stated)	18µM*	-6%	1%	0	-1%	13µM*
COc1ccc(N(C(C)=O)S(=O)(=O)c2cccc3cccnc23)cc1	-29%	20%	-3%	-12	4%	-23%
CCCc1nc(SCC(=O)c2ccc(OC)cc2)c2ccccc2n1	u	0%	-6%	-90*	-13%	u
OCCN1CCN(c2ncnc3sc(-c4ccccc4)cc23)CC1	15µM*	u	-12%	-93*	18µM*	u
COc1c(Cl)cc(Cl)cc1C(=O)Nc1ccc(NC(=O)c2cccs2)cc1	16µM*	-1%[9.24 µM]	-3%	-20	u	u
CC(=O)Nc1ccc(S(=O)(=O)N(C)Cc2ccccc2)cc1	3%	9%	6%	0	6%	-2%
SMILES	TDP1 cell noCPT	HT1080 IDH1KD tx	uPA surface inh	IL1B secr inh	HT1080-NT tox	DT40 TDP1 CPT
CCNc1ncc2nc(-c3ccc(F)cc3)c(=O)n(C[C@H]3CCCO3)c2n1	1%	x	x	x	x	-2%
O=C(/C=C/c1cccs1)Nc1ccc(Br)cn1	0.33µM*	0.18µM*	-13%	78	0.12µM*	0.26µM*
COc1cccc(/C=N/NC(=O)c2cc3c(OC)cccc3[nH]2)c1OC	7.3µM*	15%	0%	-20	4%	-19%
COc1ccc(N2C(=S)NC3N2C(=S)NC3(C)c2ccccc2)cc1 (configuration not stated)	u	12µM*	6%	-23	16µM*	6%
COc1ccc(S(=O)(=O)N2CCCCC2)cc1NC(=O)C1CC(=O)N(Cc2ccccc2)C1 (configuration not stated)	-1%	-8%	-5%	-16	2%	-20%
O=Cc1cc(Br)c(OC(=O)N2CCOCC2)c(Br)c1	-11%	-2%	2%	13	2%	u
CC(C)CN1CCC(C(=O)NC(c2ccc(F)cc2)c2ccc3ccccc3n2)CC1 (configuration not stated)	23µM*	-7%	x	u	-19%	u
O=C(CSc1nnc(-c2ccc(Cl)s2)o1)N1CCCc2ccccc21	16µM*	23%	-8%	-8	19%	u
CC(C)(C)c1ccc(O)c(N=Cc2cc(Br)ccc2O)c1	26µM*	5%	-13%	55	4%	u
CC(C)(CNC(=O)c1ccccc1F)CNC(=O)c1ccccc1F	u	6%	8%	45	-1%	-17%
